According to PubChem BioAssay AID624415 (National Center for Advancing Translational Sciences (NCATS), 2012):
Screen size: about 390,000 compounds; about 60 (0.02%) were called active. Rule as the data show it: active = activity change below about -50%; inconclusive = between about -30% and that limit; inactive = weaker than that. For the sample, actives were picked, then their nearest neighbours and some compounds at random.

Biological target: Mucolipin-1 (Homo sapiens) (UniProt Q9GZU1)
Experiment: qHTS for Inhibitors of the Human Mucolipin Transient Receptor Potential 1 (TRPML1);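 also: stimulus is agonist 54-4 at its EC80 concentration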
Conditions: TRPML1-inducible cells, Ca2+ dye fluorescence, FDSS; hits give low values; inhibition of EC80 agonist-evoked calcium signal
Description: Mutations of human Mucolipin transient receptor potential 1 (TRPML1) cause type IV mucolipidosis (ML4), a devastating neurodegenerative disease in young children. […] Currently, there is no treatment for ML4. […] Under physiological conditions, TRPMLs regulate membrane trafficking by transducing information about PI(3,5)P2 levels into changes in juxtaorganellar Ca2+, thereby triggering membrane fusion/fission events in the late endocytic pathways (endolysosomal trafficking). In addition, TRPML1 mediates release of Fe2+ from late endosomes and lysosomes, which is essential for cellular iron metabolism. Thus, impaired ion (Ca2+ and Fe2+) homeostasis underlies lysosomal dysfunction and ML4 phenotypes. In ML4 cells, the problem is twofold. First, defective Ca2+-dependent membrane trafficking due to TRPML1-deficiency causes accumulation of lipids and other bio-materials in the lysosome. The second strike comes from the lysosomal iron overload (due to impairment of TRPML1's Fe2+ conductivity), which converts the accumulated materials into the nondegradable (resistant to lysosomal degradation) lipofuscin (also called aging pigment) in the lysosome. Lipofuscin accumulation dramatically compromises the functions of lysosomes.
Niemann-Pick type C (NPC) disease is another lysosome storage disease (LSD) with severe neurodegeneration during the childhood. Currently, there is no cure for NPC. […] Thus, TRPML1 is likely to be an essential regulator of lysosome ion homeostasis. We specifically hypothesize that stimulating TRPML1's Fe2+/Ca2+ channel activity in the lysosome using synthetic agonists can alleviate neurodegeneration associated with ML4 or NPC.
To this end, a high throughput screen was developed in a miniaturized format to screen against the Molecular Libraries Small Molecule Repository (MLSMR) to find small molecules that act either as inhibitors or agonist against the TRPML1 channel.
NIH Chemical Genomics Center [NCGC]
NIH Molecular Libraries Probe Centers Network [MLPCN]
Assay Submitter (PI): Haoxing Xu, University of Michigan Ann Arbor
TRPML1-DL cells are dissociated from flasks, counted and, brought up to a density of 500,000 cells per mL of media containing a 1X Tet inducer. Using a Multidrop Combi, 3 uL of this cell solution is dispensed to each well of a 1536 TC treated, black, clear bottom hi base plate for a final cell density of 1,500 cells per well. The assay plates are incubated overnight (approximately 16 hours) at 37 degrees C and 5% CO2. Using a Multidrop Combi, 2 uL of ABD Ca8 no wash dye plus quencher is added to each well. The assay plates incubate at room temperature in the dark for 45-90 minutes. The assay plate is read on the FDSS using the following protocol: 10 second baseline read, 23 nL of compounds and controls are added using 1536 pintool, agonist read for 110 seconds, 1 uL EC80 addition (4 uM final 54-4 diluted in media), antagonist read for 110 seconds.
% is scaled to controls: 0 for no effect and ±100 for the full control effect.

Mucolipin-1 (Homo sapiens), sequence (Q9GZU1 whole entry, looked up): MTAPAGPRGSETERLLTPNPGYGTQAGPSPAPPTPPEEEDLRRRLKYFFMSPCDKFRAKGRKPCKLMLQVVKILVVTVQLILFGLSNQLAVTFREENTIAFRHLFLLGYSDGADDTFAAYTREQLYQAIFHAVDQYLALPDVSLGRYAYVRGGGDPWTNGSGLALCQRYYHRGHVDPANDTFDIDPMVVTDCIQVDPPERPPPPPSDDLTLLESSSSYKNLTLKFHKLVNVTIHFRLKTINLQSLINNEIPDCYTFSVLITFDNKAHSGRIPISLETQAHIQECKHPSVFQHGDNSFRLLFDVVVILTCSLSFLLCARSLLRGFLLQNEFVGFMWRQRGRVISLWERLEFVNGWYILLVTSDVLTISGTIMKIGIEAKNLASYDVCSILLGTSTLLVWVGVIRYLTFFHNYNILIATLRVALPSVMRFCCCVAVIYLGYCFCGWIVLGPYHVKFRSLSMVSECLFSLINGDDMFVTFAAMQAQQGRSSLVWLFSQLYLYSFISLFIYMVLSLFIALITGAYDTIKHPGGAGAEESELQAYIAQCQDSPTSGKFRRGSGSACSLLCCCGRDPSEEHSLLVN

Activity change, negative = inhibition, inactive:
Cc1ccccc1C(=O)NCc1nc(-c2ccc(Cl)cc2)no1 -1.57%
COc1ccc(C2/C=C\CN(C(=O)c3ccc(C)cc3)C(Cc3ccccc3)C(=O)N2Cc2ccc(F)cc2)cc1 (stereo not drawn) -1.58%
Cc1ccc(CN(C(=O)c2ccccc2[N+](=O)[O-])c2ccccn2)cc1 3.72%
CCCCNC(=O)CSc1nc2cc3c(cc2c(=O)n1CCCCCC(=O)NCc1ccc2c(c1)OCO2)OCO3 22.7%
Cc1ccc(NC(=O)Cc2ccc(NC(=O)N3CCCCc4ccccc43)cc2)cc1 8.17%
COc1cc(NC(=O)c2noc3c2CSc2ccccc2-3)cc(OC)c1OC 8.19%
COc1ccc(NC(=O)c2cc3cc(C)ccc3n2C)cc1 -10.1%
CCCOc1ccc(C(=O)Nc2ccc3oc(-c4cccc(Cl)c4Cl)nc3c2)cc1 -2.03%
Cc1ccccc1CN1CCC(CNC(=O)c2c(C)oc3ncnc(N4CCCCC4)c23)CC1 3.2%
Cc1cccc(Cn2c(SCc3ccc(C(=O)N4CCC(C)CC4)cc3)nc3ccncc32)c1 10.3%
CC(=O)N1CCCc2cc(S(=O)(=O)N3CCC(C(=O)NCc4ccc(C)cc4)CC3)ccc21 23%
Cc1ccccc1C(=O)Nc1cc(C)c(O)c(-c2nc3ccccc3o2)c1 -18.1%
O=C(O)c1ccc(Nc2nc(-c3ccccc3)c3cc(Br)ccc3n2)cc1 16.7%
COc1ccc(Cl)cc1NC(=O)Cn1c(=O)c2ccccc2n2nncc12 11.3%
C#CC(C)(CC)NC(=O)Cn1nnc(-c2ccc(OCc3c(F)cccc3Cl)cc2)n1 (stereo not drawn) -6.13%
COc1ccc(C2CC(=O)N(Cc3ccccc3C)c3c2c(C)nn3-c2nc(C)cc(C)n2)c(OC)c1 (stereo not drawn) 35.7%
Cc1ccc(Nc2c(-c3ccc(N(C)C)cc3)nc3nc[nH]n23)cc1 -8.37%
Cc1ccc(Cl)cc1N(C)C(=O)Cn1nc(Cc2cccnc2)c2ccccc2c1=O -7.38%
CCc1nc2onc(C)c2c(=O)n1CC(=O)O -8.95%
O=C(CCS(=O)(=O)c1cc(Br)cc2c1N(C(=O)C1CC1)CC2)Nc1ccc(Br)cc1F -10.7%
O=C(Nc1ccc2c(c1)OCO2)c1cc(-c2cccc(Cl)c2)on1 1.26%
CC(=O)Nc1ccc(NC(=O)C2CCCN(S(=O)(=O)c3ccc4c(c3)CCCC(=O)N4)C2)cc1 (stereo not drawn) -7.84%
O=C(CN1CCN(Cc2ccc(Cl)cc2)C1=O)NCc1ccc(F)cc1 3.6%
